Measurements published in PubChem BioAssay (EPA / NIEHS).
Active and inactive are the calls of the source. How the source made its calls: active means hit-call score of the fitted dose curve at least 0.9, where 1 is the maximum; inactive means score below 0.9.

Test: CCTE_Padilla_ZF_Score.Edema: CCTE's 144 Hour Post-fertilization zebrafish Assay Score for Edema Malformation, Padilla Lab (AID 2284406)
Procedure: CCTE_Padilla_ZF_Phenotype_Score is a whole embryo, multiplexed assay using zebrafish ova exposed for 144 hours post fertilization on a 96-well plate.CCTE_Padilla_ZF_Score.Edema is one of one assay component(s) measured or calculated from the CCTE_Padilla_ZF_Phenotype_Score assay. It is designed to make measurements of zebrafish development as detected with brightfield microscopy of developing zebrafish embryos.Data from the assay component CCTE_Padilla_ZF_Score.Edema was analyzed into 1 assay endpoints. This assay endpoint, CCTE_Padilla_ZF_Score.Edema, was analyzed in the positive analysis fitting direction relative to DMSO as the negative control and baseline of activity. Using a type of viability reporter, gain-of-signal activity can be used to understand changes in developmentals as they relate to the whole embryo. To generalize the intended target to other relatable targets, this assay endpoint is annotated to the zebrafish development intended target family, where the subfamily is embryonic edema.
Zebrafish husbandry: Wild type adult zebrafish (Danio rerio; undefined outbred stock obtained from Aquatic Research Organisms, Hampton, NH, 03842) were housed in an AAALAC-approved animal facility at 28C with a 14:10 h light: dark cycle (lights on at 08:30 h). Adult fish (2-3 females per male; density = 15-20 adults per tank) were kept in one of several 9-liter (L) flow-through colony tanks (Aquaneering Inc., San Diego, CA). All adults in a colony tank were placed in a 2 L (static) breeding tank (Aquatic Habitats, Apopka, FL) one hour prior to light onset. Typically, adults from two to three colony tanks were mated on the same day. Two hours after light onset the adults were returned to the colony tank. All embryos were gathered from each breeder tank, pooled, and placed in a 28C water bath for 2 h, followed by two washes with 0.06% bleach (v/v) in 10% Hanks' Balanced Salt Solution (13.7 mM NaCl 0.54 mM KCl, 25 uM Na2HPO4, 130 uM CaCl2 100 um MgSO4 and 420 um NaHCO3,), hereafter referred to as Hanks' solution, for 5 min in order to remove any residual bacteria or fungi. Immediately following washing, the embryos were examined, and healthy embryos were separated from dead or unfertilized eggs and moved into fresh Hanks'. Chemical exposures: Zebrafish embryos were exposed in 96-well plates. Between 6- and 8-hours post fertilization (hpf), healthy embryos (with chorions) were transferred, one embryo per well, into 96 well (0.5 mL) microtiter plates (Cell Culture-Treated, Flat-Bottom Microplate 96 well [Corning Costar, Kennebunk, ME; Cat 09-761-145]) filled with 200 uL of Hanks' solution. A random number generator was used to assign the order in which the rows of embryos were plated in 96 well plates each week. After plating, the embryos were dosed with 0.8 uL of the chemical dosing solution then immediately sealed with AlumaSeal II (Excel Scientific Inc, Victorville, CA) to prevent volatilization of the chemicals, and then placed in a leakproof secondary container. These containers were placed in an incubator maintained on a 14:10 h light: dark cycle at 26C for rearing. On 5 dpf, live larvae were gently moved out of the plate with test chemicals and into a new 96 well mesh plate (Millipore Corp., Bedford, MA) with just the Hanks' solution. Once within the mesh well plate, the animals were rinsed with 400 uL of fresh Hanks' three times, and then the plates were covered with a non-adhesive material (Microseal A, BioRad, Hercules, CA), plate lid added, and then plate sides wrapped in Parafilm (PM992, Bermis Company, Neenah, WI), and returned to the incubator. This rinse on 5 dpf was conducted to lessen the possible exposure of the human assessors to the chemicals during detailed examination of each larva at 6 dpf.Larval assessments: On 6 dpf between 8 and 10 AM, two individual assessors, blinded to the chemical treatments, independently examined each larva for mortality, hatching status, and malformations using an Olympus SZH10 stereo microscope. […]

**Q.** For `OCCC(F)(F)C(F)(F)C(F)(F)C(F)(F)F`, which outcome is on record?
**A.** inactive

**Q.** For `O=C(Cl)C(F)(F)C(F)(F)C(F)(F)C(=O)Cl`, which outcome is on record?
**A.** inactive

**Q.** With `NCC(F)(F)C(F)(F)C(F)(F)C(F)(F)F` as the compound, how does the outcome read?
**A.** inactive

**Q.** With `FC(F)(F)COC(OCC(F)(F)F)OCC(F)(F)F` as the compound, how does the outcome read?
**A.** inactive

**Q.** Which outcome does the source give for `O=S(=O)(O)CCC(F)(F)C(F)(F)C(F)(F)C(F)(F)C(F)(F)C(F)(F)F` here?
**A.** inactive

**Q.** For `FC(F)(F)C(F)(F)C(F)(F)C(F)(F)C(F)(F)C(F)(F)I`, which outcome is on record?
**A.** inactive

**Q.** With `OC(O)(C(F)C(O)(O)C(F)(F)F)C(F)(F)F` as the compound, how does the AC50 read?
**A.** 31.3 µM (active)

**Q.** With `C[Si](C)(C)C(F)(F)C(F)(F)C(F)(F)F` as the compound, how does the outcome read?
**A.** inactive

**Q.** With `FC(F)=C(F)C(F)(F)C(F)(F)C(F)(F)C(F)(F)C(F)(F)C(F)(F)F` as the compound, how does the outcome read?
**A.** inactive

**Q.** Which AC50 does the source give for `FC(F)C(F)(F)COCC1CO1` (stereo not given) here?
**A.** 29.5 µM (active)
